Test results taken from paper PMC4336329 (PLoS ONE, 2015).
The whole screen tested about 310,000 compounds, of which about 14,000 (4.5%) showed an effect of 50% or more. Effects have a minus sign here. Only a selection was taken, and strong results are over-represented in it overall.

molecular target: human ether-à-go-go-related gene (hERG) potassium channel (human, UniProt Q12809); assay: primary screen, population patch clamp on CHO cells stably expressing hERG; higher = less effect of the substance
Experimental: Briefly, Chinese hamster ovary (CHO) cells stably expressing the hERG channel were dislodged from tissue culture flasks and dispensed into PPC plates. […] During the recording, background leak currents were estimated by a 100 ms step to -80 mV from an initial holding potential of -70 mV and subtracted from the subsequent current measurement. The campaign was conducted in two phases using slight differences in recording protocol. In the first phase, the initial voltage pulse used a 100 ms step to -30 mV from a holding potential of -70 mV, a 2 s conditioning step to +25 mV, and a 2 s test step to -30 mV. During the second phase of the screen, the potential during the conditioning step was raised to +45 mV. In both phases of the campaign, a secondary voltage pulse was applied using the same parameters as the second phase initial pulse. The initial and secondary pulses were applied in the absence of compound, and upon application of 1 μM and 10 μM test concentrations. […]
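Note: peak tail current of the secondary pulse compared with the same well before compound.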

human ether-à-go-go-related gene (hERG) potassium channel, sequence (Q12809 whole entry, looked up): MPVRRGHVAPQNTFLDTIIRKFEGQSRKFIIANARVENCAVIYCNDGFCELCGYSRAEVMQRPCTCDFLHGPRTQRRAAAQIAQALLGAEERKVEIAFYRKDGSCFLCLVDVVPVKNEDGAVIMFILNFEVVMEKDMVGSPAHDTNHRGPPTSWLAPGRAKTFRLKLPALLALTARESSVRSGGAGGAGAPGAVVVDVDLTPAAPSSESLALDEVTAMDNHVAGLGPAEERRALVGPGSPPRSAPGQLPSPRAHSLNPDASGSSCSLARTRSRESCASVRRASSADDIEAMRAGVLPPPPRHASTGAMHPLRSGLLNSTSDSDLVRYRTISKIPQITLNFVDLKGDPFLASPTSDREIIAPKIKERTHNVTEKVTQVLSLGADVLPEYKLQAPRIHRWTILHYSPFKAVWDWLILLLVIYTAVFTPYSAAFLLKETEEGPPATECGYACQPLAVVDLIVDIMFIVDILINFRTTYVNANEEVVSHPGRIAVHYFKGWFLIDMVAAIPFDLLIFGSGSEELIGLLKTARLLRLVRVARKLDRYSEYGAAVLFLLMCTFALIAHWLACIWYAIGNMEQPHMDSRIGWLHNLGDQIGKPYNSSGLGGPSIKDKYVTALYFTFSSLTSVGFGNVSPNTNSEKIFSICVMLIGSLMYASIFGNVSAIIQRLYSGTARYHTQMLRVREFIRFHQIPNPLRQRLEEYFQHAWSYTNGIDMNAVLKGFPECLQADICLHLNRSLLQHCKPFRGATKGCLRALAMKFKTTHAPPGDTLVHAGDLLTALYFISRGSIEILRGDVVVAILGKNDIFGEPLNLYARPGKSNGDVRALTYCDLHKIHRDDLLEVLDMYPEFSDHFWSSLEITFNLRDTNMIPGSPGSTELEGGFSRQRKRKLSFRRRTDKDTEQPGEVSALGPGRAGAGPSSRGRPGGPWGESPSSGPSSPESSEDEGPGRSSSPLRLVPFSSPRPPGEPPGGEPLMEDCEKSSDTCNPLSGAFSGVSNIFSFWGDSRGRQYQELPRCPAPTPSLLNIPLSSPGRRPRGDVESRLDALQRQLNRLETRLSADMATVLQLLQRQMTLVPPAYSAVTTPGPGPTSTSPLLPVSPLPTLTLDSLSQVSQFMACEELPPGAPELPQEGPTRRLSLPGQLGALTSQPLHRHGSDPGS

SMILES	hERG current change (%, negative = inhibition) at 10uM
CCCN1CCN(c2ccc(S(N)(=O)=O)cc2[N+](=O)[O-])CC1	-31.4%
Cc1cccc(Nc2ncnc(N)c2[N+](=O)[O-])n1	17.8%
CCN(CC)CC(O)COC(c1ccccc1)c1ccccc1 (stereo not shown)	-57.8%
CN(C)CCCN(C(=O)COc1ccccc1)c1nc2ccc(Cl)cc2s1.Cl	-67.1%
Cc1ccc(C(=O)N/C(=C/c2ccco2)C(=O)O)cc1	-3.15%
Cc1ccc2nc(N/C(=N/S(=O)(=O)c3cccs3)c3ccccc3Cl)sc2c1	-7.11%
Cc1nc2ccccc2nc1OCC(=O)Nc1cc(C(F)(F)F)ccc1N1CCOCC1	0.222%
COc1ccc(Cn2c(=O)[nH]c3cc(C(=O)NC4CCCC4)ccc3c2=O)cc1	15.1%
COc1ccc(N2CCN(C(=O)CCNC(=O)c3ccc(Br)cc3)CC2)cc1	-20.2%
Cc1cc2nc(C)n(CCCNC(=O)Nc3ccc(F)cc3)c2cc1C	-49.9%
COc1ccccc1C(=O)COC(=O)c1ccccc1OCC(=O)Nc1ccc(SC(F)F)cc1	12.6%
COc1ccc(CNC(=O)COC(=O)c2ccco2)cc1	28.3%
CCn1c(SCC(=O)NCc2ccc3c(c2)OCO3)nnc1-c1cccs1	-23.1%
COc1ccc(C2CN(C)CC2C(=O)c2ccc(F)cc2)cc1Cl (stereo not shown)	-78.7%
CC(=O)COC(=O)C1CCN(S(=O)(=O)c2cc([N+](=O)[O-])ccc2Cl)CC1	-51.8%
Cc1nc2ncnn2c(N2CCN(C(c3ccccc3)c3ccccc3)CC2)c1C	-47.7%
CN(C)CCN(C(=O)c1ccc2ccccc2c1)c1nc2c(F)cc(F)cc2s1.Cl	3.41%
O=C(CN1CCN(Cc2ccc(Cl)cc2)C1=O)NCCCN1CCN(c2ccc(F)cc2)CC1	-81%
O=C(NCc1ccccc1)c1onc(CSc2ccc(F)cc2)c1C(=O)NCc1ccccc1	1.49%
CCCCc1cc(=O)oc2cc(C)cc(OC(C)C(=O)NCc3ccncc3)c12 (stereo not shown)	-36%
COc1ccc(C)cc1Nc1nc(N)c2ccccc2n1.Cl	-12.8%
O=C(COc1ccccc1)NCC(=O)N/N=C/c1ccc(Br)cc1	-14.6%
CCOC(=O)C1CCCN(C(=O)CCCn2nc(C)n3c(cc4sccc43)c2=O)C1 (stereo not shown)	-49.3%

SMILES	hERG current change (%, negative = inhibition) at 10uM
COc1ccc(C(=O)/C=C2\Sc3ccccc3N2C)cc1	11.1%
C[C@@H](C(=O)NCc1ccc(S(C)(=O)=O)cc1)[C@@H]1C[C@@]1(C)[C@@H](NC(=O)OCc1ccccc1)c1ccccc1	-75.1%
Cc1cnc(C(=O)N2CCCC(N3CCN(c4ccccc4C)CC3)C2)cn1 (stereo not shown)	1.27%
Cc1cc(NC(=O)c2ccc3c(c2)OCCO3)ccc1NC(=O)c1ccco1	8.5%
COc1ccc(S(=O)(=O)N2CCCN(CC(=O)Nc3ccc(OC)c(Cl)c3)CC2)cc1	-33.3%
CCCCC1OC23CCCCC2C(C#N)(C(=N)O3)C1(C#N)C#N (stereo not shown)	4.17%
Cc1cc2c(c(=O)n1CCN(C)C)C(c1ccc(Br)cc1)C(C#N)=C(N)O2 (stereo not shown)	-58.5%
Cc1cc(C)nc(Sc2nc(Nc3ccccc3)nc(Sc3nc(C)cc(C)n3)n2)n1	-4.94%
COc1ccc(N(CC(=O)Nc2ccccc2C(=O)N2CCCC2)S(C)(=O)=O)cc1	27.7%
COc1ccccc1N1CCN(C2CC(=O)N(c3ccc(F)cc3)C2=O)CC1 (stereo not shown)	0.313%
O=c1oc2ccccc2c(O)c1CN1CCCCC1	13.9%
Cc1ccc(NC(=O)c2cc(=O)n(Cc3ccccc3)c(=O)[nH]2)cc1C	35.8%
COC(=O)C1CCN(C(=O)N2CCOCC2)CC1	5.68%
O=C(CN1C(=O)c2ccccc2C1=O)NCC(=O)OCC(=O)c1ccc(Cl)cc1	16.2%
O=C(Oc1ccc2c3c(c(=O)oc2c1)CCCC3)c1cccs1	-4.43%
CN1CCC(Oc2ccccc2Sc2ccc(C(F)(F)F)cc2)CC1.O=C(O)C(=O)O	-63.2%
CN(C)c1cccc(NC2=CC(=[N+]3CCOCC3)CC(C)(C)C2)c1.[I-]	-65.6%
C/C(=N\NC(=O)c1ccc(Cl)c(Cl)c1)c1cccc(NC(=O)C(C)C)c1	1.91%
COc1ccc(CNC(=O)C(C)c2ccc([N+](=O)[O-])cc2)cc1 (stereo not shown)	-21.2%
Cc1ccccc1CSc1ccc2nnc(-c3ccccn3)n2n1	-81.6%
O=C(Cc1ccc(S(=O)(=O)N2CCCC2)s1)N1CCN(c2ccc(F)cc2)CC1	-56.2%
C=CCN=C1CC(C)(C)CC(=O)/C1=C(\O)c1ccccc1	-6.18%
CCOc1ccc(C(=O)CCC(=O)N(CC)CC(=O)NCc2ccc(Cl)cc2)cc1	-70.3%

SMILES	hERG current change (%, negative = inhibition) at 10uM
O=C(NC(=S)Nc1ccc(-c2nc3ncccc3o2)cc1)c1ccccc1F	14.5%
COc1ccc(C(CNS(=O)(=O)c2ccc(C)cc2)N2CCN(C)CC2)cc1 (stereo not shown)	-45.2%
COC(=O)C1CC(=O)N(Cc2ccccc2)C1 (stereo not shown)	23.4%
CN(CCC#N)C(=S)Nc1ccc(Oc2ccccc2)cc1	-28.6%
O=C(N/N=C/c1ccco1)C1CCCC1	22.1%
CCOC(=O)C1CCN(C(=O)C2CCCN(c3ncnc4c3nc3n4CCCCC3)C2)CC1 (stereo not shown)	-34.1%
COc1ccc(Cl)cc1NS(=O)(=O)N1CCOCC1	6.86%
Cc1cccc(C(=O)N=c2c(C#N)cc3c(=O)n4cccc(C)c4nc3n2Cc2ccco2)c1	-65%
CCCn1cc(CN2CCCC(C(=O)c3cccc(OC(C)C)c3)C2)c(C)n1 (stereo not shown)	-35.5%
O=C(COc1ccccc1[N+](=O)[O-])N(Cc1ccco1)C1CCS(=O)(=O)C1 (stereo not shown)	-6.3%
CC1CCN(C(=O)C2CCCN(c3ncnc4c3nc3n4CCCCC3)C2)CC1 (stereo not shown)	-41.5%
COc1ccc(N2CCN(C(=O)c3cccc(Cn4cc(Cl)cn4)c3)CC2)cc1	-48%
O=P(CCCCCCCCCP(=O)(c1ccccc1)c1ccccc1)(c1ccccc1)c1ccccc1	-56.1%
O=C(COc1ccc(Cl)cc1Cl)Nc1ccc(CN2CCOCC2)cc1	15.4%
Cc1ccc(-n2c(SCC(=O)NCc3ccco3)nnc2-c2cccnc2)cc1	-60.8%
CCn1cc(C(=O)NCc2cccs2)c(=O)c2cc(S(=O)(=O)N3CCOCC3)ccc21	-20.3%
C=CCn1c(NC(=O)c2ccc(Br)o2)c(C(=O)OCC)sc1=S	37%
COC(=O)c1ccc(Cn2nc(-c3ccc(C)cc3)ccc2=O)cc1	23.5%
CCOC(=O)c1nc2cc3n(c(CC(C)C)c-2c1C)CC(C)=C3C.Cl	-74%
Cl.NC(N)=NC(N)=Nc1cccc(Cl)c1	-2.14%
CC(C)Cc1ccc(C(=O)Nc2ccc(Cc3ccncc3)cc2)o1	-57.6%
COC(=O)Nc1ccc(OC)c(OC)c1	4.01%
COc1cc(OC)cc(C(=O)Nc2ccc3c(c2)CCCN3C(=O)c2cccs2)c1	-2.41%

SMILES	hERG current change (%, negative = inhibition) at 10uM
Cc1ccc(OCCN2CCN(CC(O)Cn3c4ccccc4c4ccccc43)CC2)cc1.O=C(O)C(=O)O (stereo not shown)	-25.1%
COc1ccc(CCNC(=O)C(=O)c2c(C)[nH]c3ccccc23)cc1	6.09%
CCOc1cc(/C=N/NC(=O)CN2CCOCC2)ccc1OCc1ccccc1	-9.58%
Cc1ccc(OCCC(=O)O)cc1	13.4%
COc1ccc(CN2C3CCCC2CC(NC(=O)c2cccc(F)c2)C3)cc1 (stereo not shown)	-82%
Cc1ccc(OCCCN2CCOCC2)c([N+](=O)[O-])c1.O=C(O)C(=O)O	-12%
CCC1=NN2C(=N)/C(=C/c3ccc(OS(=O)(=O)c4ccccc4)cc3)C(=O)N=C2S1	-3.25%
CCC(=O)c1ccc(OCC(O)CN2CCN(C(c3ccccc3)c3ccccc3)CC2)cc1 (stereo not shown)	-67.2%
CC1CCCCN1c1ncnc2ccccc12.Cl (stereo not shown)	-7.46%
COc1ccc(NC(C)=O)cc1C#N	19.3%
OC(COc1ccc(Cl)cc1Cl)Cn1ccnc1 (stereo not shown)	9.67%
N#Cc1ccccc1NC(=S)NC(=O)C1CCC1	9.95%
Cc1ccc(NC(=O)CSc2nc(N)c3c4c(sc3n2)CSC(C)(C)C4)cc1	14.2%
COc1ccc(CCN2CC(C(=O)N(C)Cc3ccc(C)o3)CCC2=O)cc1 (stereo not shown)	-6.77%
CCCCn1c(N)c(N(CCC(C)C)C(=O)c2cc(Cl)nc3ccccc23)c(=O)[nH]c1=O	15.2%
CC(=O)Nc1cc(C(=O)NCc2ccco2)ccc1Sc1ccc(C)cc1	-17.8%
COc1ccc(C(=O)NC2CC2)cc1OC1CCN(Cc2cnn(C)c2)CC1	-32.7%
COc1ccc(C(=O)NCCS(=O)(=O)NCCc2ccccc2)cc1	-13.2%
CN(CC(=O)NNC(=O)CNC(=O)c1ccccc1Cl)S(=O)(=O)c1ccc(Cl)cc1	9.57%
Cc1ccccc1CC1(CO)CCCN(Cc2nc(-c3cccs3)oc2C)C1 (stereo not shown)	-61.1%
Cc1cc(C)n2nc(C(=O)N3CCN(c4ccc([N+](=O)[O-])cc4)CC3)nc2n1	-71.4%
COc1ccc(C(C)=O)cc1CSc1nc2cc(Cl)ccc2o1	9.66%
